Screening data from PubChem BioAssay.
gsp antagonist: antagonists of gsp mutant (McCune-Albright syndrome); gsp-mutant cells, cAMP HTRF, 30 min; Potency, µM (highest dose often 76.9 µM), inactives show at the highest dose activity change, negative = inhibition, usual class: inhibitors; 340,000 tested, 0.4% active; AID 624288; calls by dose curve; cell line not stated here;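 also: intracellular cAMP measured with PDE inhibitor Ro 20-1724 present during compound exposure; potency is read from the fitted curve at half-maximal effect; % is scaled to controls: 0 for no effect and ±100 for the full control effect; nearly all actives have a fitted effect of over 65% in size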
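Measurement of cellular cAMP by homogeneous time-resolved fluorescence following a 30 min compound exposure at 37C. The PDE inhibitor […] was present throughout; the assay buffer was DPBS with 0.05% BSA and 0.005% Tween 20.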
Pin1 inh: inhibitors of human Pin1; Q13526; Pin1 FP peptide displacement, HiFluor488, 10 min; AID 504891; Potency, µM (top dose mostly 115 µM), without a hit: at the top dose activity, negative = inhibition, most hits filed as inhibitors; 390,000 tested, 0.009% active; active = well fitted inhibition curve with a large enough effect in the polarisation, with a control signal flat, not every such curve was filed as active; inconclusive = small, poorly fitted or top-dose-only effect, or effect the other way, or a change in a side signal; inactive = no such curve, though single readings can be large or run the other way; the % refers to the polarisation; also: potency is read from the fitted curve at half-maximal effect; % is scaled to controls: 0 for no effect and ±100 for the full control effect
TSHR antag: antagonists of human thyroid stimulating hormone receptor | P16473 | TSHR-expressing cells, TSH-stimulated cAMP HTRF, 2 h; active compounds read low | activity change, negative = inhibition, % at 11.5 µM | 330,000 tested, 0.2% active;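 active = activity change below a set negative limit, meaning inhibition stronger than a set level, cut at about -70% in these data; inconclusive = activity change between two set negative limits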; also: % is scaled to controls: 0 for no effect and ±100 for the full control effect
Target sequence (P16473 whole entry, looked up): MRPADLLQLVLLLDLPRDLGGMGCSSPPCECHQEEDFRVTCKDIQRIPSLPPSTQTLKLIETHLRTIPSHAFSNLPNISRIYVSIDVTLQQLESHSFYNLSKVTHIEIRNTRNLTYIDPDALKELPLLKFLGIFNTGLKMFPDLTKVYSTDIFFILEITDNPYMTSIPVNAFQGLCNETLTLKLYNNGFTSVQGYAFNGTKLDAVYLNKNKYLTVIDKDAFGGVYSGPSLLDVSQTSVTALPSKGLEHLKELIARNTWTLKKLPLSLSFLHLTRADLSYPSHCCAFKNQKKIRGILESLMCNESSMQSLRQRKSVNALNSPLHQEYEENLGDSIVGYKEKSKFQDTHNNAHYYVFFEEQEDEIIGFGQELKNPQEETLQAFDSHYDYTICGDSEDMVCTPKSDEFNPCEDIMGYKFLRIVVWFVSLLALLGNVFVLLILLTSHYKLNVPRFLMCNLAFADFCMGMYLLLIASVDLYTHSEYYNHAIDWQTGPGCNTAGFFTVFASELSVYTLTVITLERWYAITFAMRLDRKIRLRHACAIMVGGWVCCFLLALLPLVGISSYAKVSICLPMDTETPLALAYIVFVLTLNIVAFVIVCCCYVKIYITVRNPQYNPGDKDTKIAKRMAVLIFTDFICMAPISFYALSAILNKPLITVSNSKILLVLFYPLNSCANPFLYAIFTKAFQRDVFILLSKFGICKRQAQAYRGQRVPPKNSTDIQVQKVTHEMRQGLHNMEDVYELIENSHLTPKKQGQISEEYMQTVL
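Antagonism was scored as loss of TSH-driven cAMP in TSHR cells, stimulated with 4nM TSH (EC80) for 2 hours at 37 deg C and detected by homogeneous HTRF competition immunoassay.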
TCR activator: activators of T cell receptors; Potency, µM (series often up to 9.22 µM), for the others: top-dose activation of IL-2 secretion, hits mostly activators; AID 504894; primary human leukocytes, anti-CD3, IL-2 HTRF, 48 h; 330,000 tested, under 10 active; active = well fitted activation curve with a large enough effect; inconclusive = small, poorly fitted or top-dose-only effect, or another doubt; inactive = no such curve, though single readings can be large or run the other way; also: % of control where 0% means no effect
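TCR engagement came from a-CD3 beads alone, with compounds added to primary human leukocytes for 48 hr. Secreted IL-2 bridged europium cryptate- and d2-labelled anti-IL-2 antibodies, giving FRET emission at 665nm after 320nm excitation.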
gsp ag: agonists of gsp mutant (McCune-Albright syndrome) | gsp mutant cells, cAMP HTRF, 30 min | Potency, µM (titrated, usually from 76.9 µM), inactives show top-dose activation (cAMP increase), most hits filed as activators | 340,000 tested, 0.13% active; active = well fitted activation curve with a large enough effect; inconclusive = small, poorly fitted or top-dose-only effect, or another doubt; inactive = no such curve, though single readings can be large or run the other way; cell line not stated here;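 also: phosphodiesterase inhibitor Ro 20-1724 added with compounds to block cAMP breakdown; potency is read from the fitted curve at half-maximal effect; nearly all actives have a fitted effect of over 60% in size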
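Cells in DMEM/10% FBS with G418 were pretreated with compounds in DMSO plus […] (300 uM stock) for 30 min at 37C. cAMP was measured by HTRF (cAMP-d2 plus anti-cAMP antibody-K) after 30 min at room temperature.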
* marks the source's active call; other numbers are inactive results; u = inconclusive; x = not tested or not shown; [ ] = dose if it differs, or a comment. The list is not random: actives were taken first. Their share in the collection is about 0.63%.

SMILES | gsp antagonist | Pin1 inh | TSHR antag | TCR activator | gsp ag
COc1cc(NC(=O)CNC(c2ccccc2)c2ccccc2)cc(OC)c1OC | -11.7% | -2.8% | -8.6 | -2.0% | -13.7%[15.4 µM]
O=S(=O)(c1cccc(Cl)c1)c1nnn2c1nc(NCc1ccc3c(c1)OCO3)c1sccc12 | x | 8.6% | x | x | x
O=C(CCn1nnc2ccccc21)Nc1nnc(Cc2ccccc2)s1 | 31.6µM* | u | 5.6 | 0.9% | u
COc1cc(-c2cc3nc4ccccc4n3c(N)c2C#N)cc(OC)c1OC | 12.5% | 17.2% | -2.7 | -14.3% | 28.2µM*
COCCCn1c(C(=O)NCCC2=CCCCC2)cc2c(=O)n3ccccc3nc21 | 7.5% | u | 11.3 | -0.2% | 7.08µM*
COc1ccc(NC(=S)N2CCCN(Cc3cccc(Cl)c3)C2)cc1 | -9.6% | 0.9% | 15.6 | 1.4% | -4.2%
CN1CCN(/C=N/c2sc3c(c2C#N)CCCCC3)CC1 | u | -2.7% | 2.8 | 9.0% | 26.7%
COc1ccc(Br)c(-c2nc(CS(=O)(=O)c3ccc(F)cc3)no2)c1 | 4.0% | 3.4% | 10.1 | -2.1% | 0.0%
C=CCN(C(=O)C1CC(=O)N(C2CCCC2)C1)c1nc(-c2ccc(S(C)(=O)=O)cc2)cs1 (centres undefined) | 39.8µM* | -1.4% | -9.9 | -3.8% | 4.6%
O=[N+]([O-])c1cnc(Sc2ccncn2)c([N+](=O)[O-])c1 | x | x | x | x | -24.0%
O=C(CC1C(=O)NCCN1CC1CCCCC1)NCc1ccc(F)cc1F (centres undefined) | 3.1% | -1.9% | -5.1 | -3.2% | 0.2%[15.4 µM]
Cc1cc(C(=O)CSc2nc3ccccc3c(=O)n2C)c(C)n1CC1CCCO1 (centres undefined) | x | x | -47.0 | x | x
COc1ccc(CC(CC(=O)O)C(=O)Nc2ccc(Cl)c(Cl)c2)cc1 (centres undefined) | 17.8µM* | -11.6% | -2.8 | 11.2% | 4.0%
CCSc1nsc(NC(=O)Nc2cccc(F)c2)n1 | -25.0% | u | u | -0.8% | 23.3%
CN(C(=S)NC(=O)C1CC1)c1ccc(O)cc1 | 5.3% | 1.3% | -3.6 | -3.0% | -36.2%
CCn1c(=S)sc2c(=O)n(CC(=O)Nc3ccccc3C(F)(F)F)c(C)nc21 | 6.9% | 7.2% | -127.2* | 10.6% | 3.5%
COc1ccc(S(=O)(=O)N2CCN(CC(=O)c3[nH]c(C)c(C(C)=O)c3C)CC2)cc1OC | u | 2.5% | -11.2 | -3.4% | 1.9%
Cc1ccc(NC(=O)Cc2ccc(Cl)c(Cl)c2)cc1S(=O)(=O)N(C)C | u | 15.3% | -33.1 | 2.2%[46.1 µM] | -3.8%
Cc1ccc2c(C)nc(SC(C(=O)c3ccccc3)c3ccccc3)nc2c1 (centres undefined) | -27.2% | 10.7% | 3.6 | 7.9%[46.1 µM] | -4.7%
O=C(Nc1cccc([N+](=O)[O-])c1)c1ccc([N+](=O)[O-])o1 | x | x | x | x | -4.3%
COc1cc(/C=N/NC(=O)c2nnn(-c3nonc3N)c2-c2cccs2)ccc1O | 22.4µM* | -2.9% | -2.4 | -3.8% | 1.9%
COC(=O)c1ccccc1NC(=O)Cn1cc(Br)cn1 | -0.6% | -5.2% | -7.7 | -0.5% | -70.0%
Cc1nnc2sc(SCc3ccc(Br)cc3)nn2c1=O | 0.8% | -5.4% | 10.3 | 0.7% | 5.1%[15.4 µM]
O=S(=O)(Nc1nc2ccccc2nc1Nc1cccc(S(=O)(=O)N2CCCCC2)c1)c1ccccc1 | 35.5µM* | x | -46.0 | -2.6%[46.1 µM] | -45.3%
O=C(C1=C(O)C(=O)N(Cc2ccco2)C1c1cccnc1)c1cc2ccccc2o1 (centres undefined) | 3.9% | -13.7% | 22.8 | -7.0% | 12.6µM*
SMILES | gsp antagonist | Pin1 inh | TSHR antag | TCR activator | gsp ag
CCOC(=O)N1CCN(C(=O)CSCC(=O)Nc2nc(-c3ccc(Cl)s3)cs2)CC1 | 25.1µM* | 4.6% | -19.7 | 13.1% | -28.8%
CCN(c1cccc(C)c1)S(=O)(=O)c1cn(CC(=O)OC)c2ccc([N+](=O)[O-])cc12 | 1.5% | -0.4% | -130.4* | 1.2% | 11.9%
Cn1cc(/C=C2\SC(=O)N(c3ccccc3)C2=O)c2ccccc21 | 44.7µM* | u | -6.3 | 2.9%[46.1 µM] | -6.4%[15.4 µM]
Cc1ccc(NC(=O)C2=C(c3ccccc3)S(=O)(=O)CCS2(=O)=O)cc1 | 28.2µM* | -13.8% | -47.7 | -5.2% | -28.1%[15.4 µM]
CC(C)CN=Cc1c(O)c([N+](=O)[O-])cc2oc3c(c12)CCCC3 | -25.0% | 10.9% | -85.2* | 0.8%[46.1 µM] | -0.5%
CCc1ccc(NC(=O)C2CCCN(S(=O)(=O)c3cccc4cccnc34)C2)cc1 (centres undefined) | x | 7.5% | x | x | x
O=C(Nc1ccc(NC(=O)c2ccccc2)nc1)c1ccncc1 | -18.5% | 16.8% | -3.0 | -0.9% | 8.2%
COc1ccccc1CNC(=O)COC(=O)c1cccc(S(=O)(=O)N2CCOCC2)c1 | -3.6% | -3.7% | -4.2 | -1.8% | -6.7%[15.4 µM]
Cc1cc(OCC(=O)Nc2ccncc2)ccc1Cl | -4.7% | -1.9% | -15.4 | x | 10.5%[15.4 µM]
CC1Sc2ccc(S(=O)(=O)N3CCC(C(=O)NCC(C)c4ccccc4)CC3)cc2NC1=O (centres undefined) | 28.2µM* | 27.0% | -6.8 | 3.6% | u
O=C(c1cccc(Cl)c1)N1CCN(Cc2ccc3c(c2)OCO3)CC1 | 8.6% | 1.8% | -120.1* | 3.9% | 0.1%
O=C(Nc1ccccc1C(=O)Nc1ccccc1C(=O)O)c1ccccc1 | u | -8.4% | 0.5 | 5.4% | 9.5%[15.4 µM]
O=C1NCCN1c1ncc([N+](=O)[O-])s1 | 4.6% | 65.7% | -12.9 | -0.7% | x
Cc1ccc(NC(=O)CNc2ccc(Cl)c(Cl)c2)cc1S(=O)(=O)N(C)C | 39.8µM* | 10.7% | -46.3 | 1.5%[46.1 µM] | -33.4%
CC(C)=CCc1c(O)cc2oc3c(CC=C(C)C)c(O)c(O)c(CC=C(C)C)c3c(=O)c2c1O | 31.6µM* | u | -21.5 | 5.7% | u
CCC(ONc1ccccc1C(F)(F)F)(C(=O)NN(C)C)c1ccccc1 (centres undefined) | 3.2% | 5.3% | 53.7 | 12.3% | 10.5%
Cc1nc(SCC(=O)N2CCN(c3ccccc3)CC2)n[nH]1 | 5.7% | -3.9% | -89.5* | -4.8% | 4.7%[15.4 µM]
COc1c(F)c(F)c(C(=O)Nc2ccc3oc(-c4ccncc4)nc3c2)c(F)c1F | 28.2µM* | 20.9% | -5.0 | 15.5% | -19.8%
CC1CCN(Cc2c(C(=O)N/N=C/c3cc(Br)ccc3O)nnn2-c2nonc2N)CC1 | -0.3% | 1.3% | -3.6 | 0.5% | -3.3%[15.4 µM]
COc1cccc(-c2cc(C(=O)Nc3cc(C)n(Cc4ccc(Cl)cc4)n3)no2)c1 | 1.5% | 2.2% | -73.6* | 0.3% | -4.5%
COc1ccc(C(=O)NCC(=O)n2nc(C)cc2C)cc1OC | 8.8% | -0.1% | 2.2 | 3.4% | 10µM*
O=C(N/N=C/c1sc(N2CCOCC2)nc1-c1ccccc1)c1ccccc1O | 39.8µM* | 34.0% | -8.7 | 1.1%[46.1 µM] | 9.1%
